Source: PubChem BioAssay AID1159580 (chemical genetic matrix, 2015)
Values joined by “and” are separate entries in the source; they are usually repeats but may differ in a detail not shown here. Identical values can stand only once. In all, about 5,500 compounds went through this assay and about 2,000 (36%) were called active. Inconclusive results (about 18%) are left out. Cut-off read from the data, not from the text of the source: active = normalized growth mostly below about 0.91 (no sharp cut-off); inconclusive = no clear call, values can overlap the other calls; inactive = mostly above about 0.92. The list shows a part of the results.

Experiment: chemical genetic growth profiling, strain panel (AID 1159580);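 note: tested at 20 µM; growth read once vehicle control cultures reached saturation at 30 °C; 1 = growth at the plate median or of vehicle wells; lower values mean less growth of the strain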
Settings: S. cerevisiae deletion strains, growth OD

Measured: normalized growth

NC12CC3CC(CC(C3)C1)C2
inactive: locus YAL021C, strain ccr4, hits give low values 0.977 | locus YAL026C, strain drs2, hits give low values 0.996 | locus YAL030W, strain snc1, hits give low values 1.01 | locus YAL040C, strain CLN3, hits give low values 0.968 | locus YBL061C, strain skt5, hits give low values 1.01 | locus YBR009C, strain hhf1, hits give low values 0.99 | locus YBR021W, strain FUR4, hits give low values 0.992 | locus YBR023C, strain chs3, hits give low values 1.01 | locus YBR171W, strain sec66, hits give low values 1.01 | locus YBR229C, strain ROT2, hits give low values 1 | locus YBR231C, strain swc5, hits give low values 1.03 | locus YBR279W, strain paf1, hits give low values 0.994 | locus YCL011C, strain gbp2, hits give low values 0.985 | locus YCL016C, strain dcc1, hits give low values 0.977 | locus YCL029C, strain bik1, hits give low values 1.02 | locus YCL061C, strain MRC1 (second series), hits give low values 0.991 | locus YCL061C, strain MRC1, hits give low values 1.04 | locus YCL069W, strain vba3, hits give low values 1.01 | locus YCR088W, strain abp1, hits give low values 1.01 | locus YDL005C, strain med2, hits give low values 0.987 | locus YDL035C, strain GPR1, hits give low values 1.01 | locus YDL040C, strain nat1, hits give low values 1 | locus YDL074C, strain BRE1, hits give low values 1.02 | locus YDL101C, strain DUN1, hits give low values 1.02 | locus YDL134C, strain PPH21, hits give low values 1 | locus YDL185W, strain tfp1, hits give low values 1.02 | locus YDL192W, strain arf1, hits give low values 1.03 | locus YDR001C, strain nth1, hits give low values 0.995 | locus YDR069C, strain doa4, hits give low values 1.01 | locus YDR101C, strain arx1, hits give low values 1.03 | locus YDR137W, strain rgp1, hits give low values 1.03 | locus YDR150W, strain NUM1, hits give low values 0.992 | locus YDR159W, strain sac3, hits give low values 0.989 | locus YDR162C, strain NBP2, hits give low values 1.02 | locus YDR195W, strain ref2 1 | locus YDR297W, strain sur2, hits give low values 1.01 | locus YDR318W, strain mcm21, hits give low values 1.02 | locus YDR334W, strain swr1, hits give low values 0.994 | locus YDR335W, strain msn5, hits give low values 1.01 | locus YDR363W, strain ESC2, hits give low values 1.04 | locus YDR388W, hits give low values 1.02 | locus YDR392W, strain spt3, hits give low values 0.96 | locus YDR502C, strain sam2, hits give low values 1.01 | locus YEL003W, strain gim4, hits give low values 1.03 | locus YEL037C, strain rad23, hits give low values 0.995 | locus YEL061C, strain CIN8 (second series), hits give low values 0.998 | locus YEL061C, strain CIN8, hits give low values 1.01 | locus YER002W, strain NOP16, hits give low values 0.993 | locus YER015W, strain faa2, hits give low values 1.01 | locus YER016W, strain bim1, hits give low values 0.996 | locus YER110C, hits give low values 1.03 | locus YER111C, strain swi4, hits give low values 0.998 | locus YER155C, strain BEM2 (second series), hits give low values 1.05 | locus YER155C, strain BEM2, hits give low values 0.998 | locus YER167W, strain BCK2, hits give low values 1 | locus YFR010W, strain ubp6, hits give low values 1.01 | locus YGL078C, strain dbp3, hits give low values 1.02 | locus YGL086W, strain mad1, hits give low values 1.01 | locus YGL167C, strain pmr1, hits give low values 1 | locus YGL173C, strain kem1, hits give low values 1.03 | locus YGL227W, strain vid30, hits give low values 1 | locus YGL240W, strain doc1, hits give low values 1.04 | locus YGL248W, strain PDE1, hits give low values 1.03 | locus YGL253W, strain hxk2, hits give low values 0.98 | locus YGR078C, strain PAC10, hits give low values 0.999 | locus YGR135W, strain pre9, hits give low values 1.01 | locus YGR229C, strain SMI1, hits give low values 1.01 | locus YGR252W, strain gcn5, hits give low values 1.03 | locus YHR013C, strain ard1, hits give low values 1 | locus YHR027C, strain rpn1, hits give low values 0.996 | locus YHR030C, strain SLT2, hits give low values 1 | locus YHR079C, strain IRE1 (second series), hits give low values 1.03 | locus YHR079C, strain IRE1, hits give low values 1.02 | locus YHR094C, strain hxt1, hits give low values 1.01 | locus YHR129C, strain ARP1, hits give low values 1.01 | locus YHR142W, strain chs7, hits give low values 0.995 | locus YHR200W, strain rpn10, hits give low values 1.02 | locus YIL066C, strain RNR3, hits give low values 1.02 | locus YIL073C, strain SPO22, hits give low values 1.11 | locus YIL125W, strain kgd1, hits give low values 1.02 | locus YIR030C, strain dcg1, hits give low values 1.02 | locus YJL092W, strain hpr5, hits give low values 1.01 | locus YJL095W, strain BCK1 (second series), hits give low values 1.01 | locus YJL095W, strain BCK1, hits give low values 1.02 and 1.03 | locus YJL115W, strain asf1, hits give low values 0.999 | locus YJL129C, strain trk1, hits give low values 1.01 | locus YJL134W, strain LCB3, hits give low values 1.01 | locus YJL154C, strain vps35, hits give low values 0.998 | locus YJL164C, strain tpk1, hits give low values 0.98 | locus YJL166W, strain qcr8, hits give low values 1.04 | locus YJL168C, strain set2, hits give low values 1.02 | locus YJL187C, strain SWE1 (second series), hits give low values 1.03 | locus YJL187C, strain SWE1, hits give low values 1.01 | locus YJR043C, strain POL32, hits give low values 0.986 | locus YJR066W, strain TOR1, hits give low values 0.988 | locus YJR075W, strain HOC1, hits give low values 1.02 | locus YKL009W, strain mrt4, hits give low values 1.02 | locus YKL068W, hits give low values 1.01 | locus YKL085W, strain MDH1 (second series), hits give low values 1.01 | locus YKL085W, strain MDH1, hits give low values 1.01 | locus YKL160W, strain elf1, hits give low values 1.02 | locus YKR001C, strain vps1, hits give low values 1.01 | locus YKR026C, strain gcn3, hits give low values 1 | locus YKR091W, strain srl3, hits give low values 1 | locus YLL001W, strain dnm1, hits give low values 1.02 | locus YLL026W, hits give low values 1.01 | locus YLL041C, strain sdh2, hits give low values 0.993 | locus YLR027C, strain aat2, hits give low values 1.01 | locus YLR039C, strain RIC1, hits give low values 1.04 | locus YLR058C, strain SHM2, hits give low values 1.02 | locus YLR102C, strain apc9, hits give low values 1.02 | locus YLR113W, strain HOG1, hits give low values 1.04 | locus YLR221C, strain rsa3, hits give low values 0.986 | locus YLR258W, strain gsy2, hits give low values 0.993 | locus YLR262C, strain YPT6 (second series), hits give low values 1.03 | locus YLR262C, strain YPT6, hits give low values 1.07 | locus YLR268W, strain sec22, hits give low values 1.02 | locus YLR320W, strain mms22, hits give low values 0.977 | locus YLR330W, strain CHS5, hits give low values 1.01 | locus YLR342W, strain FKS1 (second series), hits give low values 0.997 | locus YLR342W, strain FKS1, hits give low values 1.03 | locus YLR357W, strain rsc2, hits give low values 0.993 | locus YLR370C, strain arc18, hits give low values 1 | locus YLR371W, strain rom2, hits give low values 1.02 | locus YLR384C, strain iki3, hits give low values 0.998 | locus YLR418C, strain cdc73, hits give low values 1.04 | locus YML016C, strain PPZ1, hits give low values 1.01 | locus YML032C, strain rad52, hits give low values 1.01 | locus YML120C, strain ndi1, hits give low values 1.03 | locus YML124C, strain tub3, hits give low values 1.02 | locus YMR058W, strain fet3, hits give low values 1.01 | locus YMR078C, strain ctf18, hits give low values 1.04 | locus YMR125W, strain sto1, hits give low values 0.999 | locus YMR129W, hits give low values 1 | locus YMR205C, strain PFK2, hits give low values 1.01 | locus YMR223W, strain ubp8, hits give low values 1.02 | locus YMR231W, strain pep5, hits give low values 0.999 | locus YMR307W, strain GAS1, hits give low values 0.933 | locus YNL067W, strain RPL9B, hits give low values 1.03 | locus YNL071W, strain lat1, hits give low values 0.989 | locus YNL128W, strain TEP1, hits give low values 0.983 | locus YNL153C, strain GIM3, hits give low values 1 | locus YNL175C, strain NOP13, hits give low values 0.996 | locus YNL183C, strain NPR1, hits give low values 0.972 | locus YNL197C, strain WHI3, hits give low values 0.978 | locus YNL209W, strain ssb2, hits give low values 0.989 | locus YNL224C, strain SQS1, hits give low values 1.01 | locus YNL233W, strain BNI4, hits give low values 1.02 | locus YNL248C, strain rpa49, hits give low values 0.994 | locus YNL250W, strain rad50, hits give low values 1.04 | locus YNL271C, strain bni1, hits give low values 1.03 | locus YNL298W, strain CLA4, hits give low values 1.02 | locus YNL307C, strain MCK1, hits give low values 1.03 | locus YNL322C, strain KRE1 (second series), hits give low values 0.999 | locus YNL322C, strain KRE1, hits give low values 1 | locus YNR049C, strain mso1, hits give low values 1 | locus YNR052C, strain pop2, hits give low values 1.02 | locus YOL006C, strain TOP1, hits give low values 1.1 | locus YOL012C, strain htz1 1.89 | locus YOL147C, strain pex11, hits give low values 1.03 | locus YOR001W, strain rrp6, hits give low values 1.05 | locus YOR061W, strain CKA2, hits give low values 1.02 | locus YOR069W, strain VPS5, hits give low values 1.01 | locus YOR070C, strain gyp1, hits give low values 0.99 | locus YOR080W, strain dia2, hits give low values 1.01 | locus YOR083W, strain WHI5 (second series), hits give low values 1 | locus YOR083W, strain WHI5, hits give low values 0.994 | locus YOR106W, strain vam3, hits give low values 1.04 | locus YOR136W, strain idh2, hits give low values 1.03 | locus YOR144C, strain elg1, hits give low values 1.02 | locus YOR184W, strain ser1, hits give low values 1.02 | locus YOR231W, strain MKK1, hits give low values 1.02 | locus YOR265W, strain rbl2, hits give low values 1.01 | locus YOR270C, strain vph1, hits give low values 1.03 | locus YOR290C, strain snf2, hits give low values 0.97 | locus YOR316C, strain cot1, hits give low values 1.02 | locus YPL051W, strain arl3, hits give low values 1.02 | locus YPL055C, strain LGE1, hits give low values 1.01 | locus YPL078C, strain atp4, hits give low values 1.05 | locus YPL106C, strain sse1, hits give low values 0.986 | locus YPL240C, strain hsp82, hits give low values 1.01 | locus YPL241C, strain CIN2, hits give low values 1 | locus YPL256C, strain CLN2, hits give low values 1.02 | locus YPR119W, strain clb2, hits give low values 1.02 | locus YPR141C, strain kar3, hits give low values 1.03 | locus YPR163C, strain tif3, hits give low values 1.02 | locus YPR167C, strain met16, hits give low values 1.03 | strain wtn01, hits give low values 1.01
